From PubChem
HT1080NT lethal = kills 2HG-producing HT-1080-NT fibrosarcoma cells; HT-1080-NT fibrosarcoma viability, CellTiter-Glo ATP luminescence, 48 h; actives 1.6% (n = 360,000); AID 686970; Potency, µM (doses to about 46.1 µM), for inactives: at the highest dose activity, negative = less viability, most hits filed as cytotoxic;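 note: NT is the 2HG producing partner of a matched IDH1 knockdown line; 0% = DMSO-treated cells and -100% = media-only wells without cells; nearly all actives have a fitted effect of over 55% in size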
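Luminescent CellTiter-Glo readout after 48 hours of compound exposure at 37 degrees C defined viability of HT-1080-NT cells. Activity was normalized to DMSO wells and cell-free media wells; concentration-response curves were fitted and assigned curve classes.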
HT1080 IDH1KD tx = kills HT-1080 cells with IDH1 knockdown | HT-1080 IDH1 knockdown viability, ATP luminescence, 48 h | Potency, µM (top dose mostly 46.1 µM), for the others: top-dose activity, negative = toxicity, actives largely listed as cytotoxic | actives 2% (n = 360,000) | AID 686971;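 note: 0% = DMSO wells and -100% = cell-free medium wells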
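After a 2 h attachment period, IDH1KD HT-1080 cells took pin-transferred compound for 48 h at 37 °C; ATP-based luminescence after 10 min room-temperature reagent incubation reported viability.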
KB-V1 cytotox = KB-V1 MDR subline cytotoxicity; KB-V1 MDR cells viability, CellTiter-Glo, 72 h; Potency, µM (titrated, usually from 46.1 µM), hits mostly cytotoxic; actives 3.4% (n = 400,000); AID 1347076; note: % is set by controls: 0 for no effect and ±100 for the full control effect; nearly all actives have a fitted effect of over 60% in size
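Potencies derive from concentration-effect curves fitted to normalized luminescence (CellTiter-Glo) of KB-V1 cells treated for 72 h at 37 degrees C in phenol-red-free DMEM containing 10% FBS.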
SW480 rerep = inducers of DNA re-replication in SW480 colon cancer cells; SW480 DNA re-replication, Hoechst DNA content imaging, 48 h; Potency, µM (top dose mostly 46.1 µM), inactives show top-dose re-replication activation, usual class: activators; actives 1.8% (n = 340,000); AID 624297; note: % of control where 0% means no effect; nearly all actives have a fitted effect of over 55% in size
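Quantitative HTS format with DMSO vehicle controls; 48 hr drug incubation at 37 C, then 40 min Hoechst staining and scanning imager measurement at 405 nm excitation.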
MCF10A rereplic = induces DNA re-replication in MCF 10a normal breast cells | actives 2.9% (n = 350,000) | Potency, µM (highest dose often 46.1 µM), for the others: top-dose activity, positive = re-replication, hits mostly activators | MCF 10A DNA re-replication, Hoechst nuclear intensity, 48 h; note: % of control where 0% means no effect; nearly all actives have a fitted effect of over 50% in size
KB-3-1 tox = KB-3-1 parental cell cytotoxicity; KB-3-1 viability, CellTiter-Glo ATP luminescence, 72 h; Potency, µM (highest dose often 46.1 µM), most hits filed as cytotoxic; actives 1.4% (n = 400,000); AID 1347075; note: % is set by controls: 0 for no effect and ±100 for the full control effect; nearly all actives have a fitted effect of over 60% in size
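Cytotoxicity in the drug-sensitive parental line KB-3-1 was scored as loss of CellTiter-Glo luminescence following 72 h incubation with compound. Values come from curve fitting of normalized concentration-response data.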
Numbers without * were called inactive; i = inactive; ? = inconclusive; nt = no result given; ! = repeats disagree; [ ] = dose if it differs, or a comment. Most compounds without a hit are left out; they make up all but 7.9% or so of the library. Calls come from the whole dose curve; as a rule, active = well fitted curve in the direction sought with a large enough effect; inconclusive = small, poorly fitted or top-dose-only effect, or another doubt; inactive = no such curve, though single readings can be large; an effect the other way counts as inactive or inconclusive. Potency is the fitted concentration of half-maximal effect.

SMILES	HT1080NT lethal	HT1080 IDH1KD tx	KB-V1 cytotox	SW480 rerep	MCF10A rereplic	KB-3-1 tox
Cc1cc(C[n+]2ncsc2N)c2ncccc2c1	-19%	-29%	i	4%	14%	i
COc1cc(CN(C(=O)c2ccc(OC(C)C)cc2)c2ccccn2)cc(OC)c1OC	nt	nt	i	nt	nt	i
O=C(CN(CCc1ccccc1)S(=O)(=O)c1ccc(Cl)cc1)N/N=C/c1ccc2c(c1)OCO2	0%	-8%	9.2µM*	-53%	-1%	i
O=C1CC(N(CCc2ccccc2)C(=S)Nc2ccccc2)C(=O)N1c1ccccc1 (stereo not given)	?	?	16µM*	?	?	i
COc1ccc(-c2cc(=O)oc3c(C)c(O)ccc23)cc1	-5%	3%	i	-7%	?	i
Cc1cccc(OCCNc2cc(N3CCOCC3)ccc2[N+](=O)[O-])c1	?	?	i	-7%	-6%	i
COc1ccc(OC)c(Nc2nc(NCCCN(C)C)nc(N)c2[N+](=O)[O-])c1	-14%	16µM*	i	?	?	i
Cc1sc2nc3ccc(N4CCCCC4)nn3c(=O)c2c1C	-4%	3%[9.24 µM]	9.2µM*	-3%	12%	i
COc1ccc(-c2cc(CNC(=O)CN(C)Cc3ccccc3)on2)cc1	-4%	-4%	2.6µM*	-6%	-2%	i
Cn1c(CCN2CCOCC2)nc2cc(NC(=O)COc3ccccc3)ccc21	23%	12%	i	-6%	2%	i
Cc1cc2c(cc1C)CSC(c1c(O)ccc3ccccc13)SC2	23µM*	?	i	18%	18µM*	?
CN(Cc1ccccc1)S(=O)(=O)c1ccc(Cl)c(C(=O)NCc2ccncc2)c1	-6%	-9%	?	8%	19%	i
Cc1n[nH]c(=O)n(N=Cc2c[nH]c3ccccc23)c1=O	5%	7%	i	nt	nt	i
COc1ccc(OC)c(CCNc2ncnc3onc(C)c23)c1	nt	nt	i	nt	nt	?
C=CC(=O)Nc1cccc(N(C)c2ccnc(Nc3ccc(N4CCN(C)CC4)cc3)n2)c1	-19%	?	i	?	15µM*	?
COc1ccc(C(=O)c2cn(CC(=O)Nc3cc(C)ccc3C)c3nc(C)ccc3c2=O)cc1	nt	nt	i	nt	nt	i
Cc1nn(-c2cc(N3CCCCCC3)ccc2[N+](=O)[O-])c(=O)c2ccccc12	0%	11%	3.7µM*	11%	12%	i
Cc1ccc(-c2c[n+](CC(=O)N3c4ccccc4Sc4ccccc43)c3n2CCC3)cc1	?	?	i	1%	1%	?
Cc1cc(=O)c2c([nH]1)c(C)cc1[nH]c(C)c(C)c12	0%	0%	i	9.2µM*	8%	?
Cc1cc(C)c(S(C)(=O)=O)c(=O)[nH]1	20%	17%	i	-8%	4%	i
CCOC(=O)Cn1c(S(=O)(=O)Cc2cccc(F)c2)nc(-c2ccccc2)c1-c1ccccc1	-3%	7.1µM*	21µM*	?	?	i
COc1cc([N+](=O)[O-])cc(/C=N\NC(=O)C2COc3ccccc3O2)c1O (stereo not given)	?	18µM*	?	0%	?	?
CC1=C/C(=N\OS(=O)(=O)c2ccccc2)C(C(C)C)=CC1=O	?	?	?	3.7µM*	4.1µM*	?
CCOc1ccccc1CNC(=O)CN1C(=O)CCn2nc(-c3cn(C)c4ccccc34)cc21	nt	nt	i	nt	nt	i
COc1cc2c(cc1OC)C(c1oc(-c3ccc(-c4cc(Cl)ccc4Cl)o3)cc1C)=NCC2	nt	nt	i	nt	nt	?
SMILES	HT1080NT lethal	HT1080 IDH1KD tx	KB-V1 cytotox	SW480 rerep	MCF10A rereplic	KB-3-1 tox
CCOC(=O)Cn1c(=NC(=O)c2cc(-c3cccs3)nc3ccccc23)sc2cc(S(N)(=O)=O)ccc21	?	-25%	i	?	8.2µM*	i
Cc1cccc2sc(NNC(=O)c3ccc(S(=O)(=O)N4CCCC(C)C4)cc3)nc12 (stereo not given)	?	21µM*	i	7.3µM*	?	5.2µM*
CCCNS(=O)(=O)c1ccc(CCC(=O)N2CCN(c3ccc(F)cc3)CC2)cc1	2%	1%	9.2µM*	-3%	24%	?
CC(=O)n1cc(C(C[N+](=O)[O-])SCCN)c2ccccc21 (stereo not given)	?	?	?	6.5µM*	5.2µM*	?
COCCCNC(=O)c1cc2c(=O)n3cccc(C)c3nc2n(C(C)C)c1=N	0%	-6%	i	2.8µM*	?	i
O=C1c2ccccc2C2(c3ccccc3)N1CCN2C(=O)C(Cl)(Cl)Cl (stereo not given)	?	?	16µM*	?	?	?
COc1ccc(/C=C2\SC(=O)N(CCNC(=O)C3CCN(S(=O)(=O)c4cccs4)CC3)C2=O)cc1	3%	1%	15µM*	-15%	-7%	i
O=C(Cn1c(-c2cccs2)cc2ccccc21)NCc1ccccc1Br	nt	nt	i	nt	nt	i
CCN(CC)S(=O)(=O)c1c(OC)cc(C)c(Cl)c1C	-2%	-2%	i	1.2µM*	19%	i
Cc1ccc(C(=O)C2CCN(CC(=O)Nc3ccc(N(C)C)cc3)CC2)cc1	-7%	-14%	i	1%	18%	i
Cc1ccccc1NC(=O)Cc1nc(COC(=O)c2nc(Cl)ccc2Cl)cs1	0%	-4%	i	-1%	-2%	i
CCOc1cc(/C=C2\N=C(C)OC2=O)cc(Br)c1OCC(=O)OC	-4%	13%	i	12µM*	9.2µM*	i
CCOc1ccc2[nH]c(=O)c(CN(Cc3ccco3)C(CC)c3nnnn3Cc3ccccc3)cc2c1 (stereo not given)	-24%	?	?	21%	13%	?
COc1cccc(Nc2nc(C(N)Cc3ccccc3)cs2)n1 (stereo not given)	29µM*	12µM*	?	nt	nt	?
S=C(NCCSCc1ccccc1Cl)Nc1ccccc1	-16%	?	?	-1%	13µM*	i
